This is an account of results in PubChem BioAssay AID743279 (National Center for Advancing Translational Sciences (NCATS), 2014).

The whole screen tested about 360,000 compounds, of which about 17,000 (4.7%) were called active. Another 5% or so got no clear call; they are omitted. Only a selection was taken, and actives are over-represented in it overall. Unmarked numbers belong to inactive results. Cut-off read from the data, not from the text of the source: active = activity change below about -50%; inconclusive = mostly about -30% to -49%; inactive = weaker than that.
% is set by controls: 0 for no effect and ±100 for the full control effect.

This assay in a line: qHTS for Inhibitors of Inflammasome Signaling: IL-1-beta AlphaLISA Primary Screen. To be noted: THP-1 LPS/ATP IL-1B secretion, 16 h; at 57.5 µM, hits give low values. A digest of the protocol: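 Secreted IL-1B measured by AlphaLISA bead assay after 16 h compound exposure of THP-1 cells; compounds (final up to 57.5 uM) added 1 h before LPS (250 ng/mL) and ATP (1.25 mM) stimulation; lower signal means less secretion.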
On the technique in general: qHTS replaces the single test concentration by a dilution series.
For the compound `CCOCCOC(=O)C1=C(C)NC(=O)NC1c1ccc2c(c1)OCO2` (configuration not stated), the activity change was -7.25%.

Turning to `CC(=O)Nc1cncc(-c2ccccc2CO)n1`, the activity change was 5.55%.

Regarding `O=[N+]([O-])c1ccc2c(c1)C(N1CCOCC1)/C(=C/C1(O)CCCCC1)O2` (configuration not stated), the activity change was 4.33%.

Consider `Cn1c(=O)[nH]c(=O)c2c1nc(N1CCN(CCO)CC1)n2CCSc1nc2ccccc2s1`, for which the activity change was 10.2%.

`COc1ccc(S(=O)(=O)N2CCC(C(=O)NCCC(=O)Nc3ccccc3OC)CC2)cc1`: the activity change is 2.12%.

Consider `Cc1cc(OC(=O)c2ccccc2)c([N+](=O)[O-])c(=O)[nH]1`, for which the activity change is -9.86%.

`CC(=O)Nc1ccc(S(=O)(=O)NC(C)C(=O)OCCOc2ccc(F)cc2)cc1` (configuration not stated): the activity change was -84.9% (active).

`Cc1nc2c(OCC(=O)C(C)(C)C)cccn2c1N(C)Cc1cccs1`: the activity change was -25.2%.

On to `CN(C(=O)CN1CCN(c2cc(-c3ccc(OCc4ccccc4)cc3)ncn2)CC1)c1ccccc1`, for which the activity change was 8.46%.

For the compound `OC(c1ccccc1)(c1ccccc1)C1CCN(CCCOc2ccccc2)CC1`, the activity change is -28.1%.

`CCCCCc1ccc(-c2ccc(C(=O)O)cc2)nc1`: the activity change was 46.9%.

With `CCc1nnc(NC(=O)c2ccco2)s1`, the activity change is 10%.

On to `COc1ccccc1CNC(=O)C1CCN(S(=O)(=O)c2ccc3c(c2)CC(C)N3C(=O)C2CC2)CC1` (configuration not stated), for which the activity change is -26%.

Consider `CCN(CC)C(=O)[C@H]1CC(CC(=O)NCc2ccco2)C(=O)N2CCc3c([nH]c4ccccc34)[C@]12C` (some centres not stated), for which the activity change was 7.15%.

Consider `COc1ccc(-c2cc(NC=O)c3ncc(-c4ccccc4)n3c2)cc1OC`, for which the activity change is -59.3% (active).

Turning to `CC(=O)NCC(O)c1ccc([N+](=O)[O-])cc1` (configuration not stated), the activity change was 0.816%.

As for `Cc1cccc(NC(=O)c2nc(S(=O)(=O)Cc3ccccc3)ncc2Cl)c1`, the activity change was -103% (active).

For `CCC(C)NCCOCCOc1ccc(Br)cc1C` (configuration not stated), the activity change is -17.9%.

As for `CC(C)CC(CO)N1CCN(C(=O)c2ccc(Cl)cc2Cl)CCC1=O` (configuration not stated), the activity change is 4.74%.

Take `COc1cccc(CNc2nc(NCc3ccccc3OC)nc3ccsc23)c1`: the activity change is -75.5% (active).

On to `COc1ccc(C(C[N+](=O)[O-])n2nc(C)cc2C)cc1` (configuration not stated), for which the activity change was -102% (active).

`O=S1(=O)CC(N2CCN(Cc3ccccc3F)CC2)CN1Cc1cn(Cc2ccccc2)nn1` (configuration not stated): the activity change is 14%.

As to `Cc1ccc(S(=O)(=O)N2CCC(=O)N([C@H](COCc3ccccc3)C(C)C)CC2)cc1`, the activity change is 29.8%.

For `CNc1cncc(-c2ccc(NS(C)(=O)=O)cc2)n1`, the activity change was 6.32%.

On to `COc1ccc(S(=O)(=O)N2CCN(C(=S)NCC3CCCO3)CC2)cc1OC` (configuration not stated), for which the activity change was 41.3%.

For the compound `O=C(Nc1ccc(OC(F)(F)F)cc1)c1ccc2c(c1)no[n+]2[O-]`, the activity change is -96.1% (active).

For `Cc1ccc(S(=O)(=O)N2CCC(=O)N([C@H](COCc3ccccc3)Cc3ccccc3)CC2)cc1`, the activity change is 13.2%.

`COc1ccc([C@H]2CC(=O)C[C@@H](CCn3cc(CC4CCCC4)nn3)O2)cc1`: the activity change was 10.9%.

Regarding `O=C(C1CCN(CC2CCCCC2)CC1)N1CCCC1`, the activity change is -2.85%.

As to `COc1ccc(-c2ccc3c(c2)C2CC3CCN2CCC#N)cc1` (configuration not stated), the activity change is 12.2%.

In the case of `CCN(C[C@H]1N[C@@](CC)(C(=O)OC)[C@H]2C(=O)N(Cc3ccccc3)C(=O)[C@@H]12)S(=O)(=O)c1ccccc1`, the activity change is -2.92%.

For `O=C(c1cc(Cl)cc(Cl)c1)N1CCC(=O)N(C(COCc2ccccc2)Cc2ccccc2)CC1` (configuration not stated), the activity change was -74.4% (active).

As for `C=CCn1c(SCC(=O)CC(=O)OCC)nc2cc(C(=O)N3CCC(C(N)=O)CC3)ccc2c1=O`, the activity change was -3.87%.

Regarding `Cc1ccc(C)c(NC(=O)c2cc(-c3cc(C)cc(C)c3O)n[nH]2)c1`, the activity change was -93.5% (active).

Regarding `O=C(c1ccc(N2CCCC2=O)cc1)N1CCN(c2ccc(C(F)(F)F)cc2[N+](=O)[O-])CC1`, the activity change is -8.61%.

Take `CCCNC(=O)C1(C)CCCN(Cc2c(C)nn(-c3ccccc3)c2C)C1` (configuration not stated): the activity change is 0%.

With `Cc1cccc(C(=O)Nc2ccc(CC(=O)O)cc2)c1`, the activity change is 0%.

Consider `CCCc1ccc(C(O)c2ncc(-c3cccc(OC)c3)[nH]2)cc1` (configuration not stated), for which the activity change was 26%.

As for `COc1cccc(CN(C)CC2CCCN(CCc3ccc(Cl)cc3)C2)c1OC` (configuration not stated), the activity change is -90.5% (active).

Regarding `Cc1ccc(CN2CCC(n3nccc3NC(=O)CCCc3ccccc3)CC2)o1`, the activity change is 0%.

Regarding `COc1ccc(OC)c(CN2C(=O)CCC2(C)c2nnnn2Cc2ccccc2)c1` (configuration not stated), the activity change was 0%.

As to `CSc1cccc(NC(=S)N(Cc2ccccc2)Cc2ccccn2)c1`, the activity change was -6.44%.

As for `COc1ccc(C2N=C(N)N=C(N)N2c2ccccc2)cc1OC` (configuration not stated), the activity change is -16.9%.

With `O=C(CSc1ncnc2sccc12)N1CCN(C(=O)c2cccs2)CC1`, the activity change was -0.616%.

On to `CSc1cccc(NC(=O)CSc2ccccc2)c1`, for which the activity change is -2.08%.

Regarding `C/C(=N\Nc1nncc2ccccc12)c1ccc(Cl)c([N+](=O)[O-])c1`, the activity change is -6.54%.

For `CCN(C(=O)COc1ccc(C(=O)c2ccccc2)cc1)c1ccccc1`, the activity change is -69.8% (active).

As to `O=C(Nc1ccc(Cl)cc1)C1Cc2c(-c3ccc4c(c3)OCO4)ccnc2O1` (configuration not stated), the activity change was -19.5%.

As for `CCCCN1C(=O)C(CC(=O)NC(c2ccccc2)c2ccccc2)CC(C(=O)N2CCOCC2)=C1C` (configuration not stated), the activity change is 14.9%.

With `O=C(/C=C/c1cccc(C(F)(F)F)c1)N1CCN(c2ccccn2)CC1`, the activity change is -95.2% (active).

As to `CCN(CC)CCCC(C)n1c2nc(=O)[nH]c(=O)c-2nc2cc(Cl)ccc21` (configuration not stated), the activity change was -77.2% (active).

With `COc1ccc(NC(=O)COC(=O)C2COc3ccccc3O2)cc1` (configuration not stated), the activity change was 8.76%.

`Cc1ccc(-c2csc(NC(=O)Cn3[nH]c(=O)c4ccccc4c3=O)n2)cc1`: the activity change is 10.3%.

Take `CCN(C(=O)Nc1cccc2ccccc12)c1ccccc1`: the activity change was 12.7%.

For the compound `O=S1(=O)CC(N2CCC(Cc3ccccc3)CC2)CN1Cc1ccccc1` (configuration not stated), the activity change was 21.9%.

For `Cc1ccc(S(=O)(=O)N(CC(=O)NN=C2CCN(C)CC2)c2ccc(F)cc2)cc1`, the activity change is 31%.

In the case of `COc1cc(C=C(OC(C)=O)c2ccc3c(c2)OCO3)cc(OC)c1OC`, the activity change was 24.5%.

As for `CCOc1ccc(C(C)=O)cc1COC(=O)CN1C(=O)NC2(CCCC2)C1=O`, the activity change was -1.02%.

Turning to `COc1ccc(NC(=O)c2sc(=O)n(Cc3ccc(S(=O)(=O)N(C)C)cc3)c2C)cc1`, the activity change was 6.5%.

For `Cc1nc(SCc2ccc(F)cc2)c([N+](=O)[O-])[nH]1`, the activity change is 15.4%.

With `Cc1cc(C=O)c(C)n1-c1ccc(NC2CCCCC2)c([N+](=O)[O-])c1`, the activity change was -93.9% (active).

`O=C(Cc1ccc([N+](=O)[O-])cc1)NCCS(=O)(=O)N1CCN(c2ccccc2)CC1`: the activity change is 16.3%.

With `COc1cc2[nH]c(=O)n(Cc3ccc(C(=O)NC4CCN(Cc5ccccc5)CC4)cc3)c(=O)c2cc1OC`, the activity change is 2%.

Take `CC(=O)NC(C)c1nc2ccccc2n1Cc1ccccc1F` (configuration not stated): the activity change is 21.9%.

Turning to `C=CCN1CCN(c2ccncc2S(=O)(=O)N2CCN(C)CC2)CC1`, the activity change is -7.51%.

Take `CC1=CC(C)(C)Nc2ccc(OC(=O)C(Cc3ccccc3)N3C(=O)C4CCCCC4C3=O)cc21` (configuration not stated): the activity change is -94.7% (active).

Turning to `COC(=O)COc1cccc2c(=O)n(CC(=O)NCc3ccccc3)ccc12`, the activity change was -57.4% (active).

As for `CCC(C)(C)NC(=O)CN(Cc1cccs1)C(=O)CNS(=O)(=O)c1ccc(F)cc1`, the activity change is 4.73%.

As for `Cc1noc(C)c1-c1ccc(C(=O)NCc2ccncc2)c2occc12`, the activity change was 60.8%.

Regarding `COc1ccc2sc(-c3ccc(N(C)C)cc3)c(C#CCO)c2c1`, the activity change was -3.05%.

For the compound `CC(C)Oc1cc(F)ccc1-c1cc(C(=O)Nc2ccc(F)cc2)[nH]n1`, the activity change was -25.4%.

In the case of `COc1ccc(S(=O)(=O)N(C)C)cc1NC(=O)COC(=O)c1n[nH]c2ccccc12`, the activity change was -8.2%.

Consider `C#Cc1cc(N2CCN(C(=O)c3ccoc3)CC2)n2nc(-c3cccc(Cl)c3)cc2n1`, for which the activity change is -109% (active).

Regarding `Cc1cccc(OCC(=O)Nc2ccc(NC(=O)c3ccco3)c(C)c2)c1`, the activity change is -0.614%.

Take `COCCCn1c(=O)/c(=C/c2ccccc2OC(C)C)s/c1=C(\C#N)C(=O)Nc1ccc(C(=O)O)cc1`: the activity change is -11.6%.

As for `Cc1ccc(Cn2c(C)c3cnn(CC(=O)NCCN4CCOCC4)c(=O)c3c2C)cc1`, the activity change was -4.12%.

On to `CCOC(=O)/C(=N\Nc1cc(Cl)ccc1Cl)N1CCN(C)CC1`, for which the activity change is 19%.

As to `Cc1cc(/C=C(/C#N)C(=O)Nc2ccc(Cl)cc2)c(C)n1-c1cccnc1`, the activity change was -3.14%.

Turning to `CCC(CO)Oc1cc(NC(=O)c2cccc(F)c2)c2ncn(C(C)C)c2c1` (configuration not stated), the activity change was -4.82%.

For `CC(=O)Oc1ccc(N(C(C)=O)S(=O)(=O)c2ccc3ccccc3c2)cc1Br`, the activity change is -50% (active).

On to `O=C(Nc1cccnc1)c1ccc(Cl)cc1[N+](=O)[O-]`, for which the activity change is 0%.

Regarding `O=C1CCC(=O)N1CCC(=O)N(C(=O)NC1CCCCC1)C1CCCCC1`, the activity change is -5.97%.

With `NC(=O)C1CCN(C(=O)c2cn(-c3ccccc3)nc2-c2cccnc2)CC1`, the activity change is -2.49%.

With `O=c1oc2ccccc2cc1-c1csc(Nc2ccc(O)cc2)n1`, the activity change is -97.2% (active).

Consider `CCOC(=O)C1C(=O)C=C(c2ccc(OC)cc2)CC1c1ccco1` (configuration not stated), for which the activity change is -62.8% (active).

For `CCc1ccc(C(=O)N2CCN(S(=O)(=O)c3sc(C(=O)O)c(C)c3C(=O)O)CC2)cc1`, the activity change was 20.6%.

Turning to `COc1ccc(-c2csc(Nc3cccc(C)n3)n2)cc1OC`, the activity change is -7.72%.

For the compound `CCCOC1CCCN(Cc2cn(C)nc2-c2ccccc2F)C1` (configuration not stated), the activity change is -7.48%.

For the compound `CCC(Oc1ccccc1)C(=O)OCC(=O)Nc1c(C)nn(-c2ccccc2)c1C` (configuration not stated), the activity change is 8.98%.

Take `CC1=C(C(=O)OCc2ccccc2)C(c2ccc(C(F)(F)F)cc2)NC(=O)N1CCCCCC(=O)O` (configuration not stated): the activity change is 5.05%.

Consider `CCCC[C@@H]1CN=C(N)N1CCc1cc(C(F)(F)F)cc(C(F)(F)F)c1`, for which the activity change was -103% (active).

For `Nc1cccc(-c2cncc(N3CCN(Cc4ccccn4)CC3)n2)c1`, the activity change was -1.3%.

Consider `COc1ccc(C2SCCN2S(=O)(=O)c2ccccc2)cc1OC` (configuration not stated), for which the activity change was -9.4%.

For the compound `C/C(N)=C(/C#N)C(=O)COC(=O)CNS(=O)(=O)c1ccc(C)cc1`, the activity change was -8.82%.

For the compound `CCOC(=O)C1=C(CSc2nccn2C)NC(=O)NC1c1ccc(OC)cc1` (configuration not stated), the activity change is -4.23%.

Turning to `COc1ccc(NC(=O)C2Cc3c(-c4cccc(NC(C)=O)c4)ccnc3O2)cc1OC` (configuration not stated), the activity change is -14.1%.

Turning to `CC1CCCCC12NC(=O)N(CC(=O)OCC(=O)NCc1ccc(F)cc1)C2=O` (configuration not stated), the activity change was 28%.
